Several values for one entry are separate records, joined by “and”; a condition that tells them apart may be missing. Identical values can stand only once. In all, about 5,500 compounds went through this assay and about 2,000 (36%) were called active. About 18% were inconclusive and are not listed. Cut-off read from the data, not from the text of the source: active = normalized growth mostly below about 0.91 (no sharp cut-off); inconclusive = no clear call, values can overlap the other calls; inactive = mostly above about 0.92. The list shows a part of the results.
Test: chemical genetic growth profiling, strain panel (AID 1159580);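 note: tested at 20 µM; growth read once vehicle control cultures reached saturation at 30 °C; 1 = growth at the plate median or of vehicle wells; lower values mean less growth of the strain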
Conditions: S. cerevisiae deletion strains, growth OD

Measured: normalized growth

CC(=O)NCc1c(I)c(NC(C)=O)c(I)c(C(=O)O)c1I
inactive: locus YAL013W, strain DEP1, stronger effect = lower value 0.997 | locus YAL021C, strain ccr4, stronger effect = lower value 0.989 | locus YAL026C, strain drs2, stronger effect = lower value 0.997 | locus YAL030W, strain snc1, stronger effect = lower value 1 | locus YBL061C, strain skt5, stronger effect = lower value 0.994 | locus YBR009C, strain hhf1, stronger effect = lower value 0.991 | locus YBR021W, strain FUR4, stronger effect = lower value 1.02 | locus YBR023C, strain chs3, stronger effect = lower value 0.993 | locus YBR171W, strain sec66, stronger effect = lower value 0.995 | locus YBR229C, strain ROT2, stronger effect = lower value 0.999 | locus YBR231C, strain swc5, stronger effect = lower value 1 | locus YBR279W, strain paf1, stronger effect = lower value 0.989 | locus YCL011C, strain gbp2, stronger effect = lower value 1 | locus YCL016C, strain dcc1, stronger effect = lower value 0.993 | locus YCL029C, strain bik1, stronger effect = lower value 0.982 | locus YCL061C, strain MRC1, stronger effect = lower value 0.983 | locus YCL069W, strain vba3, stronger effect = lower value 1 | locus YCR088W, strain abp1, stronger effect = lower value 1 | locus YDL005C, strain med2, stronger effect = lower value 1 | locus YDL035C, strain GPR1, stronger effect = lower value 1.01 | locus YDL040C, strain nat1, stronger effect = lower value 1 | locus YDL074C, strain BRE1, stronger effect = lower value 0.982 | locus YDL101C, strain DUN1, stronger effect = lower value 0.991 | locus YDL134C, strain PPH21, stronger effect = lower value 0.999 | locus YDL185W, strain tfp1, stronger effect = lower value 0.959 | locus YDL192W, strain arf1, stronger effect = lower value 0.99 | locus YDR001C, strain nth1, stronger effect = lower value 1.01 | locus YDR069C, strain doa4, stronger effect = lower value 0.999 | locus YDR101C, strain arx1, stronger effect = lower value 0.996 | locus YDR137W, strain rgp1, stronger effect = lower value 1.01 | locus YDR150W, strain NUM1, stronger effect = lower value 0.995 | locus YDR159W, strain sac3, stronger effect = lower value 0.99 | locus YDR162C, strain NBP2, stronger effect = lower value 0.997 | locus YDR195W, strain ref2 0.989 | locus YDR297W, strain sur2, stronger effect = lower value 0.995 | locus YDR318W, strain mcm21, stronger effect = lower value 0.984 | locus YDR334W, strain swr1, stronger effect = lower value 0.999 | locus YDR335W, strain msn5, stronger effect = lower value 1.01 | locus YDR388W, stronger effect = lower value 0.998 | locus YDR392W, strain spt3, stronger effect = lower value 0.957 | locus YDR502C, strain sam2, stronger effect = lower value 1 | locus YEL003W, strain gim4, stronger effect = lower value 1.01 | locus YEL037C, strain rad23, stronger effect = lower value 1 | locus YEL061C, strain CIN8 (second series), stronger effect = lower value 1 | locus YEL061C, strain CIN8, stronger effect = lower value 0.997 | locus YER015W, strain faa2, stronger effect = lower value 0.987 | locus YER016W, strain bim1, stronger effect = lower value 1 | locus YER110C, stronger effect = lower value 0.996 | locus YER111C, strain swi4, stronger effect = lower value 0.994 | locus YER155C, strain BEM2 (second series), stronger effect = lower value 1.01 | locus YER155C, strain BEM2, stronger effect = lower value 0.998 | locus YER167W, strain BCK2, stronger effect = lower value 1 | locus YFR010W, strain ubp6, stronger effect = lower value 0.998 | locus YGL078C, strain dbp3, stronger effect = lower value 1 | locus YGL086W, strain mad1, stronger effect = lower value 1.02 | locus YGL167C, strain pmr1, stronger effect = lower value 0.992 | locus YGL173C, strain kem1, stronger effect = lower value 0.995 | locus YGL227W, strain vid30, stronger effect = lower value 1 | locus YGL240W, strain doc1, stronger effect = lower value 0.986 | locus YGL248W, strain PDE1, stronger effect = lower value 1.01 | locus YGL253W, strain hxk2, stronger effect = lower value 0.996 | locus YGR078C, strain PAC10, stronger effect = lower value 1 | locus YGR135W, strain pre9, stronger effect = lower value 0.997 | locus YGR229C, strain SMI1, stronger effect = lower value 1 | locus YGR252W, strain gcn5, stronger effect = lower value 1.16 | locus YHR013C, strain ard1, stronger effect = lower value 0.997 | locus YHR027C, strain rpn1, stronger effect = lower value 1.01 | locus YHR030C, strain SLT2, stronger effect = lower value 0.996 and 1.01 | locus YHR079C, strain IRE1 (second series), stronger effect = lower value 0.992 | locus YHR079C, strain IRE1, stronger effect = lower value 1.02 | locus YHR094C, strain hxt1, stronger effect = lower value 0.98 | locus YHR129C, strain ARP1, stronger effect = lower value 0.997 | locus YHR142W, strain chs7, stronger effect = lower value 1.02 | locus YHR200W, strain rpn10, stronger effect = lower value 0.988 | locus YIL066C, strain RNR3, stronger effect = lower value 1 | locus YIL073C, strain SPO22, stronger effect = lower value 0.986 | locus YIL125W, strain kgd1, stronger effect = lower value 0.99 | locus YIR030C, strain dcg1, stronger effect = lower value 0.993 | locus YJL092W, strain hpr5, stronger effect = lower value 0.998 | locus YJL095W, strain BCK1 (second series), stronger effect = lower value 1 | locus YJL095W, strain BCK1, stronger effect = lower value 0.98 and 1.02 | locus YJL115W, strain asf1, stronger effect = lower value 0.993 | locus YJL129C, strain trk1, stronger effect = lower value 0.995 | locus YJL134W, strain LCB3, stronger effect = lower value 1 | locus YJL154C, strain vps35, stronger effect = lower value 1 | locus YJL164C, strain tpk1, stronger effect = lower value 0.996 | locus YJL166W, strain qcr8, stronger effect = lower value 0.991 | locus YJL168C, strain set2, stronger effect = lower value 0.992 | locus YJL187C, strain SWE1 (second series), stronger effect = lower value 0.987 | locus YJL187C, strain SWE1, stronger effect = lower value 1.02 | locus YJR043C, strain POL32, stronger effect = lower value 0.982 | locus YJR066W, strain TOR1, stronger effect = lower value 0.974
